Measurements reported in PubChem BioAssay (Tox21).
Results filed as inconclusive are left out. Calls of active or inactive are those of the source. Unless noted, calls follow the shape of the dose curve; as a rule, active = well fitted curve in the direction sought with a large enough effect in the repeat runs; inconclusive = weak or mixed curves; inactive = no such curve, though single readings can be large; an effect the other way counts as inactive or inconclusive.

Tests used:
[1] = qHTS assay for small molecule agonists of the p53 signaling pathway (AID 651631; calls by dose curve; also: nearly all actives have a fitted effect of over 15% in size)
Summary of the method: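 Read-out is beta-lactamase FRET fluorescence measured 2 h after substrate addition at room temperature, in HCT-116 cells with a p53 response element-driven reporter exposed to compounds for 16 h at 37 °C.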

[2] = qHTS assay for small molecules that induce genotoxicity in human embryonic kidney cells expressing luciferase-tagged ATAD5 (AID 651632); also: nearly all actives have a fitted effect of over 15% in size
Summary of the method: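 DMSO vehicle served as the control. HEK293T reporter cells, 16 hr at 37C, then 30 min Amplite at room temperature; ATAD5 induction is measured as luciferase activity.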

[3] = qHTS assay for small molecule agonists of the p53 signaling pathway - cell viability (AID 651633; calls by dose curve;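 also: p53RE-bla HCT reporter cells with a stable beta-lactamase p53 reporter; series mostly up to about 83 µM; nearly all actives have a fitted effect of over 30% in size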)
Summary of the method: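 Viability counter-read: CellTiter-Glo luminescence (30 min, room temperature) in the same p53RE-bla plates. These plates had been exposed to compounds for 16 h at 37 C.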

[4] = qHTS assay for small molecules that induce genotoxicity in human embryonic kidney cells expressing luciferase-tagged ATAD5 - cell viability (AID 651634; calls by dose curve; also: nearly all actives have a fitted effect of over 25% in size)
Summary of the method: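 Here HEK293T cells with the ATAD5 luciferase reporter are incubated with test compounds for 15.5 hr, and cytotoxicity is then gauged by measuring protease activity in live cells using fluorescence.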

[5] = qHTS assay for small molecule disruptors of the mitochondrial membrane potential - cell viability (AID 720634; calls by dose curve;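 also: human HepG2 liver cancer cells; series mostly up to about 83 µM; nearly all actives have a fitted effect of over 20% in size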)
Summary of the method: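 Viability of HepG2 cells is scored from ATP content by luminescence; cells are exposed to compound for 1 hr at 37 C and 5% CO2, then dosed with m-MPI dye before the CellTiter-Glo reagent.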

[6] = qHTS assay to test for compound auto fluorescence at 590 nm (red) in HepG2 cells (AID 720674)
Summary of the method: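 We screened compounds on adherent HepG2 cells, incubating them for an hour at 37 C in 5% CO2 before reading emission at 590 nm under 540 nm excitation; values reflect equivalence to Rose Bengal sodium fluorescence.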

[7] = qHTS assay to test for compound auto fluorescence at 535 nm (green) in HepG2 cells (AID 720675)
[8] = qHTS assay to test for compound auto fluorescence at 460 nm (blue) in HEK293 cells (AID 720678)
Summary of the method: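 Auto fluorescence in the blue band was quantified as triamterene equivalency. HEK293 cells were seeded at 2,000/well, dosed after a 4-5 hr attachment, and kept overnight at 37C before the 405/460 nm reading.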

[9] = qHTS assay to test for compound auto fluorescence at 590 nm (red) in HEK293 cells (AID 720679)
Summary of the method: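 Autofluorescence equivalency to Rose Bengal sodium, 540/590nm, in HEK293 cells exposed overnight to 23 nL compound per well.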

[10] = qHTS assay to test for compound auto fluorescence at 535 nm (green) in HEK293 cells (AID 720680)
[11] = qHTS assay to test for compound auto fluorescence at 460 nm (blue) in HEK293 cell free culture (AID 720681)
Summary of the method: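 Blue fluorescence (Ex 405/Em 460 nm, triamterene-equivalent) was read immediately after pin transfer of compound or DMSO into medium (DMEM, 10% FBS) without cells.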

[12] = qHTS assay to test for compound auto fluorescence at 535 nm (green) in HEK293 cell free culture (AID 720682)
Summary of the method: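 Fluorescein serves as the green reference fluorophore; each compound's intrinsic emission at 535 nm (excitation 485 nm) is reported as an equivalent amount of that dye, measured in serum-containing DMEM without cells.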

[13] = qHTS assay to test for compound auto fluorescence at 590 nm (red) in HEK293 cell free culture (AID 720683)
Summary of the method: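 Red-channel autofluorescence of compounds in culture medium (DMEM, 10% FBS), no cells, measured at 540/590 nm. Rose Bengal sodium is the reference fluorophore for equivalence.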

[14] = qHTS assay to test for compound auto fluorescence at 590 nm (red) in HepG2 cell free culture (AID 720684)
Summary of the method: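 Cell-free; medium MEM + 10% FBS; compound or DMSO added by pintool; read Ex 540/Em 590 nm; Rose Bengal sodium as red reference fluorophore.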

[15] = qHTS assay to test for compound auto fluorescence at 460 nm (blue) in HepG2 cell free culture (AID 720685)
Summary of the method: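 Cell-free plates of MEM plus 10% FBS received 23 nL compound or DMSO vehicle; blue-channel (405/460 nm) intensity scored against triamterene as reference fluorophore.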

[16] = qHTS assay to test for compound auto fluorescence at 535 nm (green) in HepG2 cell free culture (AID 720686)
[17] = qHTS assay to test for compound auto fluorescence at 460 nm (blue) in HepG2 cells (AID 720687)
Summary of the method: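 Blue-channel autofluorescence (Ex/Em 405/460 nm, triamterene-equivalent) was measured after 1 hr compound exposure at 37 C, 5% CO2. Cells were HepG2, plated overnight at 37 C in MEM plus 10% FBS.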

[18] = target: Glucocorticoid receptor (Homo sapiens) (UniProt P04150); assay: qHTS assay to identify small molecule agonists of the glucocorticoid receptor (GR) signaling pathway (AID 720691; active = well fitted activation curve with a large enough effect in the signal ratio in the repeat runs, not every such curve was filed as active; the % refers to the signal ratio)
Glucocorticoid receptor (Homo sapiens), sequence (P04150 whole entry, looked up): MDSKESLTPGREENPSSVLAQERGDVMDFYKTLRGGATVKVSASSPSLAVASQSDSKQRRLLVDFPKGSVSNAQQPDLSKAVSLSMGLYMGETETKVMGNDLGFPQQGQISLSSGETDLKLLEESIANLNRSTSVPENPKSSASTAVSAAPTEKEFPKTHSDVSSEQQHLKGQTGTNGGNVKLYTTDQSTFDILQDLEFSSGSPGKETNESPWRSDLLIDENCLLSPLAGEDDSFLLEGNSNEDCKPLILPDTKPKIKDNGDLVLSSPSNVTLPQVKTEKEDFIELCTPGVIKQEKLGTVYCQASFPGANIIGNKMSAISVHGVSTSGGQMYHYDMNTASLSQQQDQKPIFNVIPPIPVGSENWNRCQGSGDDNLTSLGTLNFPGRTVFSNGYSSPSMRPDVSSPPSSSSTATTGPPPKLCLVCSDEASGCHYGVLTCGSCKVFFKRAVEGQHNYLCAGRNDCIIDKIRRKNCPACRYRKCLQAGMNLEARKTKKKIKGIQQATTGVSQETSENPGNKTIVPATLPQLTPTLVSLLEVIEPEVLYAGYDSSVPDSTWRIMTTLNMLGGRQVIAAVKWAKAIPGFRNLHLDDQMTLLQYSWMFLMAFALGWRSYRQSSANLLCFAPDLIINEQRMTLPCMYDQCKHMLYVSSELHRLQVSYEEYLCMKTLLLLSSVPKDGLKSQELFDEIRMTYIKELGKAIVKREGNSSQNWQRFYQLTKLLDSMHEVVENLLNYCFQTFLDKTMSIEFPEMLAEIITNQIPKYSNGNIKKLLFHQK
Summary of the method: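 Compounds in DMSO, alongside positive controls, were added to GR-bla HeLa reporter cells and incubated 18 h at 37 C; GRE-driven beta-lactamase was detected by fluorescence after 2 h with FRET substrate at room temperature.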

[19] = target: Glucocorticoid receptor (Homo sapiens) (UniProt P04150); assay: qHTS assay to identify small molecule antagonists of the glucocorticoid receptor (GR) signaling pathway (AID 720692; active = well fitted inhibition curve with a large enough effect in the signal ratio in the repeat runs, not every such curve was filed as active; the % refers to the signal ratio)
Summary of the method: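 In a 1536-well cell format, compounds were added 4 h after seeding GR-bla HeLa cells, together with dexamethasone at 5 nM final; reporter activity was measured by FRET-substrate fluorescence following 18 h at 37 C.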

Measured: Potency

CCCCCCOC(=O)C(C)CC (stereo unspecified)
inactive: all assays above

[Cl][Pt-2]([Cl])([Cl])[Cl]
not listed: [9] | [19]
inactive: all other assays above

CCCCC(CC)COC(=O)CCCCC(=O)OCc1ccccc1 (stereo unspecified)
inactive: all assays above

O=C(O)CCN(C1(C(=O)NO)CCCC1)S(=O)(=O)c1ccc(Oc2ccc(F)cc2)cc1
not listed: [7] | [17] | [18] | [19]
inactive: all other assays above

OC/C=C/CO
not listed: [5] | [17] | [18] | [19]
inactive: all other assays above

O=C(/C=C/c1ccccc1)OC/C=C/c1ccccc1
not listed: [7] | [15] | [17]
inactive: all other assays above

CCOC(=O)NNc1ccc(N(CC)CC(C)O)nn1 (stereo unspecified)
not listed: [9] | [17] | [18] | [19]
inactive: all other assays above
